Consider 40 compounds from PubChem BioAssay AID1611 (NINDS Approved Drug Screening Program, 2009).

Structures are written as SMILES.

The experiment in a line: inducers of human heat shock response, cell-based, HSE luciferase (AID 1611). The conditions noted are these: human cells, HSE-luciferase heat shock reporter; stronger effect = higher value.
Consider `COc1ccc2c(c1)c(CC(=O)O)c(C)n2C(=O)c1ccc(Cl)cc1`, for which the fold change was found to be 0.9.

As for `CC(=O)Nc1ccccc1`, the fold change was 0.93.

For the compound `C[n+]1c2cc(N)ccc2cc2ccc(N)cc21`, the fold change was 1.45.

Turning to `CCC(=O)O[C@H]1[C@H](O[C@@H]2[C@@H](C)[C@H](O[C@H]3C[C@@](C)(OC)[C@@H](O)[C@H](C)O3)[C@@H](C)C(=O)O[C@H](CC)[C@@](C)(O)[C@H](O)[C@@H](C)C(=O)[C@H](C)C[C@@]2(C)O)O[C@H](C)C[C@@H]1N(C)C`, the fold change was determined as 1.55.

As for `O=C(O)c1ccccc1O`, the fold change was 0.73.

On to `COC1=CC(=O)C[C@@H](C)[C@]12Oc1c(Cl)c(OC)cc(OC)c1C2=O`, for which the fold change was found to be 0.94.

Turning to `CC(CN1c2ccccc2Sc2ccccc21)N(C)C` (stereo not given), the fold change was 0.91.

`C=C[C@H]1CN2CC[C@H]1C[C@@H]2[C@H](O)c1ccnc2ccc(OC)cc12`: the fold change amounted to 1.63.

On to `CC1CCc2cc(F)cc3c(=O)c(C(=O)O)cn1c23` (stereo not given), for which the fold change was determined as 1.07.

For the compound `CSc1ccc2c(c1)N(CCC1CCCCN1C)c1ccccc1S2` (stereo not given), the fold change came to 0.58.

With `CC(C)[N+]1(C)C2CC[C@@H]1CC(OC(=O)C(CO)c1ccccc1)C2` (stereo not given in full), the fold change is 0.91.

With `NCC(O)CC(=O)O` (stereo not given), the fold change worked out at 0.94.

With `C#C[C@]1(OC(C)=O)CCC2C3CCC4=CC(=O)CC[C@@H]4C3CC[C@@]21C` (stereo not given in full), the fold change is 0.92.

As for `CCN(CC)CC(=O)Nc1c(C)cccc1C`, the fold change amounted to 0.78.

As for `CC(C)Oc1ccc2c(=O)cc(-c3ccccc3)oc2c1`, the fold change was 1.28.

`COC(=O)C(N)CS` (stereo not given): the fold change is 0.85.

Take `CCN(CC)CCOC(=O)C(c1ccccc1)c1ccccc1`: the fold change came to 1.24.

Take `CC(C)NCC(O)COc1ccc(CC(N)=O)cc1` (stereo not given): the fold change turned out to be 0.76.

For the compound `COc1c2occc2c(OC)c2c(=O)cc(C)oc12`, the fold change worked out at 0.96.

On to `COC(=O)Nc1nc2ccc(Sc3ccccc3)cc2[nH]1`, for which the fold change turned out to be 0.92.

As for `Nc1cc(-c2ccncc2)c[nH]c1=O`, the fold change was 1.16.

With `CCCn1c(=O)c2[nH]c(C3CCCC3)nc2n(CCC)c1=O`, the fold change was 0.74.

In the case of `C=CCc1ccccc1OCC(O)CNC(C)C` (stereo not given), the fold change was 1.15.

For `Cn1c(=O)c2c(ncn2CC(O)CO)n(C)c1=O` (stereo not given), the fold change worked out at 1.13.

Consider `CO/N=C(\C(=O)NC1C(=O)N2C(C(=O)O)=C(CSc3nc(=O)c(O)nn3C)CS[C@H]12)c1csc(N)n1` (stereo not given in full), for which the fold change was determined as 0.94.

For the compound `CC(=O)Nc1nnc(S(N)(=O)=O)s1`, the fold change came out at 0.33.

Consider `CC1(C)S[C@@H]2[C@H](NC(=O)[C@H](NC(=O)N3CCNC3=O)c3ccccc3)C(=O)N2C1C(=O)O` (stereo not given in full), for which the fold change was 0.89.

With `c1ccc2[nH]c(-c3cscn3)nc2c1`, the fold change came to 0.81.

For `COc1cc(NS(=O)(=O)c2ccc(N)cc2)nc(OC)n1`, the fold change came out at 0.93.

Regarding `CCCCNc1cc(C(=O)O)cc(S(N)(=O)=O)c1Oc1ccccc1`, the fold change worked out at 1.03.

As for `Nc1ncn([C@@H]2O[C@H](CO)[C@@H](O)[C@H]2O)c(=O)n1`, the fold change turned out to be 1.3.

As for `CC(=O)NS(=O)(=O)c1ccc(N)cc1`, the fold change was found to be 0.98.

Take `O=C(Cn1ccnc1[N+](=O)[O-])NCCO`: the fold change is 0.93.

Regarding `COC(=O)[C@H]1[C@H]2C[C@@H]3c4[nH]c5cc(OC)ccc5c4CCN3C[C@H]2C[C@@H](OC(=O)c2cc(OC)c(OC)c(OC)c2)[C@@H]1OC`, the fold change came out at 0.6.

Regarding `O=C(O)C1CCCNC1` (stereo not given), the fold change came out at 0.81.

Take `CC[C@H]1OC(=O)[C@H](C)[C@@H](O[C@H]2C[C@@](C)(OC)[C@@H](O)[C@H](C)O2)[C@H](C)[C@@H](O[C@@H]2O[C@H](C)C[C@H](N(C)C)[C@H]2O)[C@](C)(O)C[C@@H](C)CN(C)[C@H](C)[C@@H](O)[C@]1(C)O`: the fold change came out at 293.

For the compound `COc1ccc2cc3[n+](cc2c1OC)CCc1cc2c(cc1-3)OCO2`, the fold change amounted to 1.07.

Turning to `CC(=O)OCC1=C(C(=O)O)N2C(=O)[C@@H](NC(=O)CSc3ccncc3)[C@H]2SC1`, the fold change came out at 0.82.

For `CCc1cc(C(N)=S)ccn1`, the fold change is 0.94.

For `CC(=O)N(O)CCCCCNC(=O)CCC(=O)N(O)CCCCCNC(=O)CCC(=O)N(O)CCCCCN`, the fold change was 0.7.
